From PubChem BioAssay
Hits are enriched below; roughly 3.5% of the tested compounds scored in any of these assays.
GPR151 activ: activators of human GPR151, primary screen, cell-based, PathHunter beta-arrestin, luminescence | PathHunter beta-arrestin GPR151 cells | G-protein coupled receptor 151 (Homo sapiens), Q8TDV0 | 1% of 650,000 active | activation, % at 11.2 µM; in the data active means activation above about 4.9%;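 further: 0% = median of compound wells and 100% = cells with positive control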
MITF primary: MITF inhibitors, primary screen, biochemical, AlphaScreen, human. AlphaScreen MITF homodimerization, bead proximity signal. Microphthalmia-associated transcription factor (Homo sapiens), O75030. inhibition, % at 2.6 µM. 0.91% of 650,000 active. AID 1259374, 2018; in the data active means inhibition above about 50%;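 further: 0% = vehicle wells with protein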
FBW7 act: FBW7 E3 ligase activators, primary screen, biochemical, AlphaScreen, human. AID 1259310, 2017. F-box/WD repeat-containing protein 7 (Homo sapiens), Q969H0. normalized activity (activation), % at 26.1 µM. AlphaScreen FBW7–phospho-cyclin E peptide binding, activator screen. 0.13% of 650,000 active; in the data active means normalized activity above about 1.9%;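 further: purified mutant Fbw7 with reduced substrate affinity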
Target sequence (Q969H0 whole entry, looked up): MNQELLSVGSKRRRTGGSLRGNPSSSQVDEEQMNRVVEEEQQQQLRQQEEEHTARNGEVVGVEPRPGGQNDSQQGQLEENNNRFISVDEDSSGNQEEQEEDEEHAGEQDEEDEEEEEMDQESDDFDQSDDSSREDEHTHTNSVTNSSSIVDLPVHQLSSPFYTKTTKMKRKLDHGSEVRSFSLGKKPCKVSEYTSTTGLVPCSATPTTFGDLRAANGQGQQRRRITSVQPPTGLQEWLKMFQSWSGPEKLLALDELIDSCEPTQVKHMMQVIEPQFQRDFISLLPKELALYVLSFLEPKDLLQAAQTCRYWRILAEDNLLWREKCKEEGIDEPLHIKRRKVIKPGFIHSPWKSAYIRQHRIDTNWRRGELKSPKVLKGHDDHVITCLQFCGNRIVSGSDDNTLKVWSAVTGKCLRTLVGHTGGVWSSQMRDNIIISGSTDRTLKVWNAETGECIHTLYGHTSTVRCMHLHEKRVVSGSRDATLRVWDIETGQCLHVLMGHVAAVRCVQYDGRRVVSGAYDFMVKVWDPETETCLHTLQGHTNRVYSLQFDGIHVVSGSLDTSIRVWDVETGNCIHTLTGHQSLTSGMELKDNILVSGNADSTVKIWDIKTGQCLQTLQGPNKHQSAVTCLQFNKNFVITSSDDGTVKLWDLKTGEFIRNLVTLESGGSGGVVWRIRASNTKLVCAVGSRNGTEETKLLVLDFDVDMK
TEAD-YAP inh: TEAD-YAP interaction inhibition, primary screen, TEAD-YAP interaction inhibitor project, luminescence, HEK-TIYL cells. inhibition, % at 9.12 µM. AID 1259422, 2018. 1.4% of 640,000 active. TEAD-Gal4/YAP UAS-luciferase luminescence; in the data active means inhibition above about 32%;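 further: 0% = median of test compound wells and 100% = reference inhibitor wells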
GPR151 confirm: GPR151 activators, triplicate retest, confirmation, cell-based, PathHunter beta-arrestin, luminescence; shares compounds with GPR151 activ; GPR151 PathHunter beta-arrestin cells, 90 min; % of EA-reagent control over plate median; activation, % at 11.2 µM; 6,700 tested, under 10 active; AID 1508609, 2020;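 active means mean percent activation across replicates above the confirmation screen cutoff of 4.91%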
GPR119 ag: GPR119 activators in beta-arrestin cells, counter-screen for GPR151 activator project, cell-based, PathHunter beta-arrestin, luminescence, triplicate; shares compounds with GPR151 activ; 90 min; 0 = compound-well median, 100 = enzyme-acceptor control; activation, % at 11.2 µM; 0.3% of 6,700 active;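 active means mean percent activation in the counterscreen above 29.09%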;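 further: counterscreen on off-target GPR119 to flag nonselective hits from the GPR151 activator screen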
An asterisk follows results filed as active; x = not tested or not shown; ! = repeats disagree.

SMILES | GPR151 activ | MITF primary | FBW7 act | TEAD-YAP inh | GPR151 confirm | GPR119 ag
O=C1Cc2ccccc2N1c1ccccc1 | 9.9* | -6 | 1 | 0 | 1 | 5
COCCOC(=O)c1[nH]c2c(c1C)C(=O)CC(c1ccc(Cl)cc1)C2 (stereo not drawn) | 3 | -2 | 0 | -33 | x | x
CCNS(=O)(=O)c1ccc(NC(=O)Nc2cccc([N+](=O)[O-])c2)cc1 | 13* | 5 | 0 | 2 | 0 | 3
COc1ccc(/C=N/Nc2nc(C)c([N+](=O)[O-])c(N(C)c3ccccc3)n2)cc1OC | 5.5* | -1 | 0 | 14 | 1 | 2
CC1(C)CC2CC(C)(CN2C(=O)COC(=O)/C(C#N)=C/c2ccc3c(c2)OCO3)C1 (stereo not drawn) | 6.1* | 2 | 0 | 2 | -1 | -13
CC(Cc1ccccc1)N=C1SCC(=O)N1Cc1ccccc1 (stereo not drawn) | 7.6* | -19 | 0 | -1 | 0 | 1
CCOC(=O)c1c(NC(=O)COc2ccc3c(c2)OCO3)sc2c1CCCC2 | 5.4* | -13 | 0 | 4 | 0 | 10
NC(=O)C1CCN(CC(=O)Nc2ccc(N3CCOCC3)cc2)CC1 | 5.9* | 2 | 0 | 9 | 0 | 7
Oc1ccc(CCNc2ccnc(N3CCN(c4ccccn4)CC3)n2)cc1 | 6.2* | -7 | 0 | 6 | 0 | -2
Cc1ccc(OCC(=O)OCC(=O)c2ccccc2)cc1C | 10* | -7 | 0 | -4 | 0 | 11
CN(NC(=O)Cn1c2ccccc2c(=O)c2ccccc21)c1ccc(C(F)(F)F)cc1[N+](=O)[O-] | -1 | -11 | 0 | -3 | x | x
C[C@@H]1CC[C@H]2C(=O)O[C@@H](COc3ccc(C(C)(C)C)cc3)CN2[C@H]1c1ccc(Br)cc1 | 5.3* | 12 | 0 | x | 1 | -11
COc1ccc(Cn2nnnc2C(c2ccncc2)N2CCCCCC2)cc1 (stereo not drawn) | 0 | 3 | 0 | -14 | x | x
FC(F)(F)c1ccc(Cl)c(NC2=NCCCCC2)c1 | 6.1* | 11 | 0 | 3 | -1 | -8
O=C1N2CN(C(c3ccccc3)c3ccccc3)CN=C2SC1(CO)CO | 7.7* | 17 | 0 | 5 | -1 | -6
Cc1cc(=O)n(CC(=O)NCc2csc(-c3ccccc3)n2)cn1 | 4 | -4 | 0 | -7 | x | x
CCOC(=O)c1ccccc1NC(=O)c1ccoc1C | 1 | 11 | 0 | 7 | x | x
COc1ccc(-c2nc(NCCO)c3ncn(C4CCCCC4)c3n2)cc1 | 6.0* | 12 | 0 | -4 | 1 | -4
C=CCn1cnc2c(nnn2-c2ccc(OC)c(OC)c2)c1=O | 7.9* | -15 | 0 | 4 | 1 | 8
COc1nc(Nc2cccc(C)c2)nc(N2CCCCC2)n1 | 0 | 14 | 0 | -7 | x | x
O=S(=O)(c1ccc(Cl)cc1)N1CCN(Cc2cc(Br)ccc2O)CC1 | -1 | 16 | 0 | 11 | x | x
COCCn1nnnc1C(c1ccc(OC)cc1)N1CCN(C2CCCCC2)CC1 (stereo not drawn) | 0 | -1 | 0 | -1 | x | x
CN1CCN(CC(O)Cn2cc(/C=C/C(=O)c3cccs3)c3ccccc32)CC1 (stereo not drawn) | -3 | 5 | 0 | 12 | x | x
COc1ccc(-c2ncccc2O)cc1 | 5.2* | 11 | 2 | -44 | 0 | -2
COc1ccc(C(=O)NC(=S)Nc2ccccc2O)cc1 | 6.8* | -10 | 0 | -31 | 0 | -3
SMILES | GPR151 activ | MITF primary | FBW7 act | TEAD-YAP inh | GPR151 confirm | GPR119 ag
COc1cc2c(cc1NC(=O)c1cccc([N+](=O)[O-])c1)oc1ccccc12 | 6.9* | 8 | 0 | -1 | 1 | 0
COCCNCCOc1ccccc1OC | 0 | 12 | 0 | 5 | x | x
O=C(NCCOc1ccccc1Cl)c1ccc(CSC2CCCCC2)cc1 | 1 | -5 | 0 | -72 | x | x
CNc1nnc(-c2cc3cc(OC)ccc3oc2=O)s1 | -2 | 12 | 0 | -30 | x | x
CCOC(=O)C1(CCc2ccccc2)CCN(C(=O)CSc2ncccn2)CC1 | 5.6* | 5 | 0 | -7 | 1 | -3
COc1ccc(C2CC(c3ccc(Br)cc3)=NN2C(=O)c2ccc(Br)o2)cc1 (stereo not drawn) | 1 | 7 | 0 | 5 | x | x
Cc1cccn2c(CN3CCCCC3CCn3cccn3)c(C(=O)N3CCOCC3)nc12 (stereo not drawn) | 7.8* | -13 | 0 | 1 | 0 | 4
O=[N+]([O-])c1ccc(CN2CCC(N3CCCC3)CC2)cc1 | -1 | 34 | 0 | 0 | x | x
Cc1nc(N2CCCCC2)c2c(C)c(C(=O)Nc3ccc(F)cc3F)sc2n1 | 0 | 7 | 0 | -5 | x | x
CC1(C)CC(NC(=S)Nc2ccccc2F)CC(C)(C)N1 | 8.3* | 10 | 0 | -2 | -1 | -6
COc1ccc(CCNC(=O)c2cccc(Nc3nc4ccccc4n3C)n2)cc1 | 7.8* | 39 | 0 | 12 | -1 | -16
COc1ccc(NC(=O)CC(C)S(=O)(=O)c2ccc3c(c2)OCC(=O)N3)cc1OC (stereo not drawn) | 9.6* | -15 | 0 | -1 | -1 | -6
CN1CCN(S(=O)(=O)c2ccc(C3CCCCC3)cc2)CC1 | 5.3* | 4 | 0 | 2 | 1 | -2
CCOC(=O)C(NC(=O)/C(=C\c1ccc(F)cc1)NC(=O)c1ccccc1)C(C)C (stereo not drawn) | 7.5* | 17 | 0 | 13 | 0 | -5
Nc1cccc(-c2cc(NCc3ccccc3)ncn2)c1 | 1 | 27 | 0 | -9 | x | x
c1ccc(CN2CCC(Nc3ncc(-c4cccs4)cn3)CC2)cc1 | 6.8* | -3 | 0 | -10 | 0 | 4
